For seven sequences, binding signal results are on record in article PMC7862700, “An all-to-all approach to the identification of sequence-specific readers for epigenetic DNA modifications on cytosine”.

Holding throughout (assay): DAPPL (digital affinity profiling via proximity ligation, sequencing); 10 mM Tris-HCl pH 7.5, 50 mM NaCl, 1 mM DTT, 4% glycerol, room temperature, 30 min; GST-TFs on glutathione beads, 16-mer random dsDNA library, 0.1% formaldehyde crosslink after washing; high values mean tight binding
Conditions in all cases: protein: recombinant; tags: N-terminal GST; dsDNA, one strand shown

The target in test [1] is T1, FLI1 (Homo sapiens, UniProt Q01543 1-452).
T1 sequence: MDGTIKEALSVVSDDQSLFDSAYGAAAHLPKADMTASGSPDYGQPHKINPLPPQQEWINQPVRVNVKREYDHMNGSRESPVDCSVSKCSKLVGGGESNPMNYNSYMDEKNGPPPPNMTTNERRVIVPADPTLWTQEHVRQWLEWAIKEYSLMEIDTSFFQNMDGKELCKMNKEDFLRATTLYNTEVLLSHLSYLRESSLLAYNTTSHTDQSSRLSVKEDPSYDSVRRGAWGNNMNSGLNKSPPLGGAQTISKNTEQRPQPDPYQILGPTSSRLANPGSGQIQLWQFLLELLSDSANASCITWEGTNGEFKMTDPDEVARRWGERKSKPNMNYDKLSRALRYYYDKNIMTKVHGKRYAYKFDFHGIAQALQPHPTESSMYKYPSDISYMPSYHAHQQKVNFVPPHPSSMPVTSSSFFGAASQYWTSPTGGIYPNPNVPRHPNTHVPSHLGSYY
The essentials: (§1)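 Binding signal is given per hexamer as its read frequency for a factor divided by its frequency in the tag-only sample. GST-fused human transcription factors were expressed in yeast, captured on glutathione beads, barcoded with DNA and pooled with that sample, then incubated with 200 nmole of a 16-mer random double-stranded DNA library in Tris/NaCl/DTT/glycerol buffer for 30 min at room temperature. The pools were then washed, crosslinked, proximity-ligated, amplified by PCR and sequenced on an Illumina NextSeq500.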

Test [2] addresses T2, ELK1 (Homo sapiens, UniProt P19419 1-428).
T2 sequence: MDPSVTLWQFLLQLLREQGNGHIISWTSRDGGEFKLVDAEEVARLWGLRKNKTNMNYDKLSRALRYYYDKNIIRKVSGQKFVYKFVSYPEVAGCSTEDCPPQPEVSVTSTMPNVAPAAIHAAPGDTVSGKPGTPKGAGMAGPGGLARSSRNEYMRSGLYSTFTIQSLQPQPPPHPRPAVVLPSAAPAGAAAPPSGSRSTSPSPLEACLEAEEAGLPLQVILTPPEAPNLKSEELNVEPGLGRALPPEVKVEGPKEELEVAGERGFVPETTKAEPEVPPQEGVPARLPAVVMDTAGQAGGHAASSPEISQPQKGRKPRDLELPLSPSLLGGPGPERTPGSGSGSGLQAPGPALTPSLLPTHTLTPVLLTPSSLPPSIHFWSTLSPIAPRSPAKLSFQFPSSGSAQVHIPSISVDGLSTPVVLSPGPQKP
Put shortly: as §1

In test [3] the target is T3, GABPA (Homo sapiens, UniProt Q06546 1-454).
T3 sequence: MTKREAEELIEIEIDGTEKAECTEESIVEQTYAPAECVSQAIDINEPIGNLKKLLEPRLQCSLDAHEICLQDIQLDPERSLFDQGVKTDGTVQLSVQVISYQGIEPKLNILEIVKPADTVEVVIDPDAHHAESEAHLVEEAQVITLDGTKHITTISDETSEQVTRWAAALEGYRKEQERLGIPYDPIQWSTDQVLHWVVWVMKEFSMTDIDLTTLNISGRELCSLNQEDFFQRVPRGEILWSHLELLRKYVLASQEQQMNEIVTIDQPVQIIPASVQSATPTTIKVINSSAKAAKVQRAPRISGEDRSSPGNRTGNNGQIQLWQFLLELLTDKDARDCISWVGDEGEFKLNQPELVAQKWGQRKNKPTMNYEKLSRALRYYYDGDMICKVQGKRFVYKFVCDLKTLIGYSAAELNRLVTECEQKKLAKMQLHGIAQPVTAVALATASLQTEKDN
Put shortly: as §1

In test [4] the target is T4, ERG (Homo sapiens, UniProt P11308 1-479).
T4 sequence: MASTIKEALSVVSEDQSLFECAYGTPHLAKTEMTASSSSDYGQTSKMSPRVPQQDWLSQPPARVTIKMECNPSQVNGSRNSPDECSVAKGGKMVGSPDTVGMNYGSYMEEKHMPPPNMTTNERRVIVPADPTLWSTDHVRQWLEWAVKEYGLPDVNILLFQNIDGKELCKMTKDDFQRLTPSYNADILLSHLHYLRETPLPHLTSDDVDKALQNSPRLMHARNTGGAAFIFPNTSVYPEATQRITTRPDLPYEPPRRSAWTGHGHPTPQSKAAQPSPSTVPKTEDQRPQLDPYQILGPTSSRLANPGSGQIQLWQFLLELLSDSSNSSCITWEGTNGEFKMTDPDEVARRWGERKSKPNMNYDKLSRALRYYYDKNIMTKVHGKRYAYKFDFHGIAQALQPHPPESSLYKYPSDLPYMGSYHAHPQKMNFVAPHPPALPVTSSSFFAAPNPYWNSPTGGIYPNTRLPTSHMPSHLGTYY
The essentials: as §1

Test [5] addresses ELF1 (Homo sapiens, UniProt P32519 1-619). The essentials: as §1
Test [6] has as its target T5, EHF (Homo sapiens, UniProt Q9NZC4 1-300).
T5 sequence: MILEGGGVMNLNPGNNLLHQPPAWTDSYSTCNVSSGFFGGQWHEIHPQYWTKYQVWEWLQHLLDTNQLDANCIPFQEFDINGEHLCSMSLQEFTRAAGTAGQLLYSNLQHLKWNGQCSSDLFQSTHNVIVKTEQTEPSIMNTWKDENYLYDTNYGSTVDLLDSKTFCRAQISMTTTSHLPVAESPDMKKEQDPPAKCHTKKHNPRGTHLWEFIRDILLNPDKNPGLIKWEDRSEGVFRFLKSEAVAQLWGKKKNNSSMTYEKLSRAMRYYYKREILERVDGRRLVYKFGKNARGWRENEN
The essentials: as §1

Test [7] addresses SPI1 (Homo sapiens, UniProt P17947 1-270). Put shortly: as §1
For test [8], the target named is SPIB (Homo sapiens, UniProt Q01892 1-262). The essentials: as §1
SPIB, sequence (Q01892 whole entry): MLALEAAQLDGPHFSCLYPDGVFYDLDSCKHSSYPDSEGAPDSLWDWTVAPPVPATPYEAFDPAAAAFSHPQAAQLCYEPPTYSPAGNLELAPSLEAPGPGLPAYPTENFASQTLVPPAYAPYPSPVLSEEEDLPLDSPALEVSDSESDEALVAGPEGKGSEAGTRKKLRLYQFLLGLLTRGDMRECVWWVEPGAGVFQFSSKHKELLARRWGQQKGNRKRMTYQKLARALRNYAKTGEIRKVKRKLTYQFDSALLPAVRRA
For test [9], the target named is T6, ELK3 (Homo sapiens, UniProt P41970 1-407).
T6 sequence: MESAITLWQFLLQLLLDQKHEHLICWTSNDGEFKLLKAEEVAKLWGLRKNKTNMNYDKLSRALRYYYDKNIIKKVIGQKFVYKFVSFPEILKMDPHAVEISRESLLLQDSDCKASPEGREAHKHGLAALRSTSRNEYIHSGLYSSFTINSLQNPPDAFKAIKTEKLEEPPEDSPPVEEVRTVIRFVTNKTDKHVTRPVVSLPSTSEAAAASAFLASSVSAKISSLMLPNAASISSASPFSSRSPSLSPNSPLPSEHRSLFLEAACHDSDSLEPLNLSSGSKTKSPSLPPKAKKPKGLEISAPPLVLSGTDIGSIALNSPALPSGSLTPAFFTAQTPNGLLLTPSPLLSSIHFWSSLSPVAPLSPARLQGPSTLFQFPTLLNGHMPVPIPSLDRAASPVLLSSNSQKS
The essentials: as §1

ELF1, sequence (P32519 whole entry): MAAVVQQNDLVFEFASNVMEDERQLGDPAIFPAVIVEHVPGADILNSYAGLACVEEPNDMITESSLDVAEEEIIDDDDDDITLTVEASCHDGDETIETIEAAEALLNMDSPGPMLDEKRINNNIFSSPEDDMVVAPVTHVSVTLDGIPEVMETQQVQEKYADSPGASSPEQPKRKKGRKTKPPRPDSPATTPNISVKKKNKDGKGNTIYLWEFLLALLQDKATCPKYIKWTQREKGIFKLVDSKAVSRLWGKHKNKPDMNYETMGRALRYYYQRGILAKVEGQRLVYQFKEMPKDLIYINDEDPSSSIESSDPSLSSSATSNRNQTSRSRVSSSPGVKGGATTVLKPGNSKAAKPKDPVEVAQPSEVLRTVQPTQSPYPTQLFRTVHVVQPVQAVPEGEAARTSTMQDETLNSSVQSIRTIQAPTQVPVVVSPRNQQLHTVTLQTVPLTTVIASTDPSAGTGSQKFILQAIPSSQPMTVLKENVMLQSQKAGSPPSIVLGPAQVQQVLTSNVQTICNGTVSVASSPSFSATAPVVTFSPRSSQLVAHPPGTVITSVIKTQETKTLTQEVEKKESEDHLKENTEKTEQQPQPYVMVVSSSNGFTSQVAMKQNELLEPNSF

For the sequence CCTCCC, the binding signal is 1.42 fold enrichment (6-mer frequency, TF over GST control) in test [1]; 1.43 fold enrichment (6-mer frequency, TF over GST control) in test [2]; 1.45 fold enrichment (6-mer frequency, TF over GST control) in test [3]; 1.47 fold enrichment (6-mer frequency, TF over GST control) in test [4]; 1.54 fold enrichment (6-mer frequency, TF over GST control) in test [5]; 1.57 fold enrichment (6-mer frequency, TF over GST control) in test [6]. For the same sequence, the binding signal in [7] is 1.48 fold enrichment (6-mer frequency, TF over GST control); in [8] it was 1.48 fold enrichment (6-mer frequency, TF over GST control); in test [9], 1.45 fold enrichment (6-mer frequency, TF over GST control).
In the case of AAATAT, the binding signal in [1] was 1.24 fold enrichment (6-mer frequency, TF over GST control); in test [2], 1.34 fold enrichment (6-mer frequency, TF over GST control); in test [3], 1.33 fold enrichment (6-mer frequency, TF over GST control); in test [4], 1.34 fold enrichment (6-mer frequency, TF over GST control); in test [5], 1.37 fold enrichment (6-mer frequency, TF over GST control); in [6], 1.31 fold enrichment (6-mer frequency, TF over GST control). Further, the binding signal in test [7] was 1.32 fold enrichment (6-mer frequency, TF over GST control); in test [8], 1.47 fold enrichment (6-mer frequency, TF over GST control); in test [9], 1.38 fold enrichment (6-mer frequency, TF over GST control).
In the case of AATCCC, the binding signal in test [1] was 1.36 fold enrichment (6-mer frequency, TF over GST control); in [2], 1.36 fold enrichment (6-mer frequency, TF over GST control); in test [3], 1.38 fold enrichment (6-mer frequency, TF over GST control); in test [4], 1.42 fold enrichment (6-mer frequency, TF over GST control); in test [5], 1.35 fold enrichment (6-mer frequency, TF over GST control); in test [6], 1.39 fold enrichment (6-mer frequency, TF over GST control). Also, the binding signal is 1.26 fold enrichment (6-mer frequency, TF over GST control) in [7]; 1.32 fold enrichment (6-mer frequency, TF over GST control) in test [8]; 1.13 fold enrichment (6-mer frequency, TF over GST control) in [9].
As for GATTAC, the binding signal in [1] is 1.16 fold enrichment (6-mer frequency, TF over GST control); in test [2], 1.1 fold enrichment (6-mer frequency, TF over GST control); in [3], 1.13 fold enrichment (6-mer frequency, TF over GST control); in test [4] it was 1.12 fold enrichment (6-mer frequency, TF over GST control); in test [5], 1.07 fold enrichment (6-mer frequency, TF over GST control); in test [6], 1.12 fold enrichment (6-mer frequency, TF over GST control). The binding signal is 1.09 fold enrichment (6-mer frequency, TF over GST control) in [7]; 1.15 fold enrichment (6-mer frequency, TF over GST control) in test [8]; 1.18 fold enrichment (6-mer frequency, TF over GST control) in [9].
ATGTAA: the binding signal is 1.38 fold enrichment (6-mer frequency, TF over GST control) in test [1]; 1.29 fold enrichment (6-mer frequency, TF over GST control) in [2]; 1.13 fold enrichment (6-mer frequency, TF over GST control) in test [3]; 1.29 fold enrichment (6-mer frequency, TF over GST control) in test [4]; 1.23 fold enrichment (6-mer frequency, TF over GST control) in [5]; 1.32 fold enrichment (6-mer frequency, TF over GST control) in test [6]. In addition, the binding signal was 1.23 fold enrichment (6-mer frequency, TF over GST control) in [7]; 1.33 fold enrichment (6-mer frequency, TF over GST control) in [8]; 1.22 fold enrichment (6-mer frequency, TF over GST control) in [9].
Regarding TCTTAC, the binding signal in test [1] was 1.29 fold enrichment (6-mer frequency, TF over GST control); in test [2] it was 1.36 fold enrichment (6-mer frequency, TF over GST control); in [3], 1.33 fold enrichment (6-mer frequency, TF over GST control); in test [4] it was 1.23 fold enrichment (6-mer frequency, TF over GST control); in test [5], 1.32 fold enrichment (6-mer frequency, TF over GST control); in test [6], 1.2 fold enrichment (6-mer frequency, TF over GST control). For the same sequence, the binding signal in [7] is 1.26 fold enrichment (6-mer frequency, TF over GST control); in [8] it was 1.26 fold enrichment (6-mer frequency, TF over GST control); in [9], 1.3 fold enrichment (6-mer frequency, TF over GST control).
Consider TCCTTC, for which the binding signal in [1] was 2.2 fold enrichment (6-mer frequency, TF over GST control); in test [2], 2 fold enrichment (6-mer frequency, TF over GST control); in test [3] it was 2.01 fold enrichment (6-mer frequency, TF over GST control); in test [4], 2.44 fold enrichment (6-mer frequency, TF over GST control); in [5] it was 2.05 fold enrichment (6-mer frequency, TF over GST control); in [6] it was 2 fold enrichment (6-mer frequency, TF over GST control). In addition, the binding signal in test [7] is 2.15 fold enrichment (6-mer frequency, TF over GST control); in test [8], 2.16 fold enrichment (6-mer frequency, TF over GST control); in [9] it was 2.3 fold enrichment (6-mer frequency, TF over GST control).
